High-throughput results from PubChem BioAssay.
Most compounds without a hit are left out; they make up all but 2.4% or so of the library.
Mito fusion act: mitochondrial division inhibition or fusion activation; S. cerevisiae fusion-defective mutant growth rescue, CellTiterGlo 48 h; Potency, µM (doses to about 46.1 µM), without a hit: at the highest dose growth rescue (activation), actives largely listed as activators; 320,000 tested, 0.23% active; further: % of control where 0% means no effect; nearly all actives have a fitted effect of over 45% in size
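Compounds are tested for their ability to restore growth of mitochondrial fusion-defective yeast strains at non-permissive 37C in YPEG medium over 48 hours. Viability is quantified by luciferase luminescence.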
A-T KAP1 phos: potential ataxia-telangiectasia treatment. F2112 A-T fibroblasts, KAP-1 phosphorylation AlphaLISA; neocarzinostatin DNA damage 30 min before lysis. 320,000 tested, 0.19% active. Potency, µM (highest dose often 57.5 µM), for inactives: at the top dose activation, usual class: activators; further: % of control where 0% means no effect; nearly all actives have a fitted effect of over 45% in size
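hTERT-immortalized A-T patient fibroblasts (F2112), 500 cells/well in OPTI-MEM, 1% FBS, got compounds for 60 min, then NCS for 30 min at 37C. Lysates were then assayed for phospho-KAP-1 by AlphaLISA (anti-pKAP1 donor, anti-KAP1 acceptor beads), 6 hr at 25C.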
aSyn rescue: alpha-synuclein toxicity inhibition in yeast; Yeast expressing alpha-synuclein, growth rescue, BacTiter-Glo, 24 h; Potency, µM (titrated, usually from 46.1 µM), without a hit: at the highest dose growth rescue (activation), actives largely listed as activators; 370,000 tested, 0.14% active; further: % of control where 0% means no effect; nearly all actives have a fitted effect of over 65% in size
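Screening used galactose-induced yeast with toxic alpha-synuclein levels, exposed to compound for 24 hr at 30 deg C. Cell growth, read with BacTiter-Glo luminescence, gave the measured signal.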
FUS suppressor: suppressors of FUS proteinopathy in yeast; S. cerevisiae FUS-expressing, growth rescue, OD600, 24 h; Potency, µM (highest dose often 76.6 µM), usual class: activators; 390,000 tested, 0.24% active; AID 1347120;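 further: plate controls were DMSO vehicle for no effect and reference control for full effect; nearly all actives have a fitted effect of over 55% in size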
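FUS-expressing yeast, raffinose-pregrown, induced in 2% galactose minimal medium at OD 0.005; compounds in a dilution series, 24hr at 30C. Growth restoration read as absorbance at 600 nm. CP55940 positive control, DMSO negative.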
TDP-43 yeast inh: TDP-43 toxicity inhibition in yeast | AID 652104 | Potency, µM (top dose mostly 46.1 µM), inactives show at the top dose growth rescue (activation), usual class: activators | 410,000 tested, 1.8% active | TDP-43 expressing yeast growth rescue, BacTiter-Glo, 24 h; further: % of control where 0% means no effect; nearly all actives have a fitted effect of over 50% in size
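Luminescence from BacTiter-Glo reports growth of TDP-43-expressing yeast after 24 hr at 30 deg C with compound. Cells were raffinose-pregrown to mid-log, then seeded in galactose medium at OD600=0.02.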
Abeta rescue: A-beta toxicity reversal in yeast | yeast expressing A-beta42, growth rescue, OD600, 48 h; response scale: 0% DMSO, 100% iron-clioquinol control | Potency, µM (highest dose often 46.1 µM), actives largely listed as activators | 410,000 tested, 0.063% active | AID 1347071; further: nearly all actives have a fitted effect of over 55% in size
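Yeast A-beta toxicity model in growth medium with pinned compounds, 48 h at 30 C; growth read as absorbance at 600 nm. Normalized to FeCl3/clioquinol equimolar mix (positive) and DMSO (negative).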
Starred values were filed as active, the others as inactive; i = inactive; ? = inconclusive; . = no result shown; [ ] = dose if it differs, or a comment. The call rests on the fitted dose curve; in most records, active means well fitted curve in the direction sought with a large enough effect; inconclusive means small, poorly fitted or top-dose-only effect, or another doubt; inactive means no such curve, though single readings can be large; an effect the other way counts as inactive or inconclusive. Potency means the concentration at half of the fitted maximal effect.

SMILES	Mito fusion act	A-T KAP1 phos	aSyn rescue	FUS suppressor	TDP-43 yeast inh	Abeta rescue
CCOC(=O)c1c(-c2ccc(C)cc2)csc1NC(=O)CCN1CCOCC1	13µM*	8%	1%	.	4%	i
O=C(NCc1ccccc1)c1ccc(-c2ccc(F)c(F)c2)c2ccoc12	.	.	-1%	i	-8%	i
COC(=O)c1cc(-c2cc(F)cc(OC)c2)c(=O)n2c1CCC2	.	.	.	i	.	.
COC(=O)[C@]12C[C@H](CC(=O)NCC34CC5CC(CC(C5)C3)C4)C(=O)N(Cc3cccc4ccccc34)C1=C[C@H](C(C)(C)C)O[C@@H]2C	.	.	.	i	.	.
O=C(NCc1ccc2c(c1)OCO2)c1cc([N+](=O)[O-])ccc1N1CCCCC1	7%	4%	9%	.	20µM*	i
CCCCCN(C(=O)CCC(=O)OC(C)C(=O)c1ccc(Cl)cc1)c1c(N)n(CCCC)c(=O)[nH]c1=O (stereo not drawn)	1%	3%	1%	32µM*	-4%	i
CC(C)[C@H](NS(=O)(=O)c1ccccc1)C(=O)OCC(=O)Nc1ccccc1Sc1ccccc1	22µM*	2%	13%	i	11%	i
COc1ccccc1Cc1c(C2CCCCC2)nc2ccc(Br)cn12	.	.	-2%	i	13µM*	i
CC1CCC2(CC1)CCC2NCc1ccc(Br)cc1 (stereo not drawn)	.	.	.	i	.	.
Cc1ccc(NC(=S)NNC(=O)CSc2nnc(-c3ccc(C)cc3)n2C2CCCCC2)cc1	.	.	.	i	.	.
COc1ccccc1COC(=O)c1cccc(S(=O)(=O)N(C)Cc2ccccc2)c1	.	.	.	i	.	.
CCCN(CCC)C(=O)CSc1c2c(nc3ccc(Cl)cc13)CCCC2	.	.	.	i	20µM*	i
O=C(C[C@H]1C/C=C\CC[C@H](Cc2ccc(F)cc2)C(=O)O[C@@H](c2ccccc2)CNC1=O)N[C@@H](CO)Cc1ccccc1	.	-7%	3%	i	21%	i
Cc1c(NC(=S)NC(=O)C(C)(C)C)cccc1[N+](=O)[O-]	-1%	-6%	1%	i	14µM*	i
N#C/C(=C\c1c(F)cccc1Cl)C(=O)NC1CC1	1%	-4%	1%	i	13µM*	i
COc1ccc(CCNC(=O)c2c(C)nn(-c3ccc(F)cc3)c2-n2cccc2)cc1OC	.	.	?	i	20%	i
Cc1c[nH]c2cccc(-c3ccc(OCc4ccccc4)cc3)c12	.	.	.	i	.	.
CC(C)NC(=S)N/N=C/c1ccc(C(C)(C)C)cc1	-1%	2%	-6%	i	0%	5.6µM*
COc1ccc(C2=CC(=O)C[C@H](c3ccc(F)cc3)C2)cc1F	21%	17%	8%	?	22µM*	i
O=C(c1c[nH]c(C(=O)C(Cl)(Cl)Cl)c1)c1ccc(F)cc1Cl	-2%	-2%	-2%	i	8.9µM*	i
COc1ccc(OC)c(CCNc2ncnc3onc(-c4ccc(Cl)cc4)c23)c1	.	.	1%	i	?	i
O=C1CCC[C@H]2Cc3nc4cccc(Cl)c4cc3C[C@]23CCCN13	.	.	.	i	.	.
CCn1c(=O)[nH]n(C/C(C)=C\c2c[n+](Cc3ccc4c(c3)OCO4)c(N)[nH]2)c1=O	.	.	.	i	.	.
O=C(CSCc1ccccc1)N=Nc1c(O)[nH]c2ccccc12	-1%	0%	0%	.	-1%	i
COc1cccc2c1C(=O)c1c(O)c3c(c(O)c1C2=O)C[C@@](O)(C(=O)CO)C[C@@H]3O[C@H]1C[C@H](N)[C@H](O)[C@H](C)O1	-22%	-20%	4.5µM*	i	?	i
COc1cc(NC(=O)c2cc(Cl)c(OC)c(Cl)c2)ccc1NC(=O)c1cc2ccccc2o1	.	.	.	i	-7%	i
Cc1ccc(C)c(N2CCN(S(=O)(=O)c3cc(C(=O)Nc4ccccc4C(F)(F)F)ccc3F)CC2)c1	.	.	.	i	?	4µM*
COc1ccccc1NC(=O)c1ccc(-c2ccccc2[N+](=O)[O-])o1	?	-2%	2%	i	32µM*	i
